Bioassay records deposited in PubChem BioAssay by Broad Institute.
Wnt act = Wnt/beta-catenin pathway activators, primary screen, cell-based, plate reader, single point; 300,000 tested, 1.2% active; Wnt/beta-catenin reporter cell assay, activator; activation, % at 9.35 µM; in the data active = activation above about 30%, passing the limit was not always enough; inconclusive = no clear call, values can overlap the other calls;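 also: 0% = neutral control wells and 100% = positive control wells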
miR-122 sensor = miR-122 Renilla sensor signal increase in Huh7, primary screen, miR-122 inhibitor project, cell-based, single point, plate reader | Huh7 miR-122 Renilla luciferase sensor, 48 h; neutral wells = 0, positive control = 100 | activation (reporter increase), % at 12.5 µM | 340,000 tested, 0.3% active | AID 602342, 2012;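 active = mean replicate activation score at least 90 and every replicate individually at or above 90; inconclusive = only one of the two criteria met; inactive = neither criterion met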;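 also: higher luciferase means less miR-122 activity so hits act as miR-122 inhibitors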
esBAF inh = Bmi1 luciferase reporter increase in mESCs, primary screen, esBAF inhibitor project, mouse ES cells, Bmi1 luciferase knock-in, single point. 350,000 tested, 2% active. reporter increase, % at 12.5 µM. 24 h; 100% = twice the neutral-well signal; in the data active = activation above about 40%; inconclusive = no clear call, values can overlap the other calls;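 also: 0% = median of the plate's neutral control wells and 100% = double that signal; a rise in the Bmi1 reporter signal indicates esBAF inhibition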
MITF act = activators of MITF-driven TRPM1 promoter reporter, primary screen, cell-based, SK-MEL-5, luciferase, single point; SK-MEL-5 TRPM1-promoter luciferase, 24 h; % of positive control, neutral wells = 0; activation, % at 12.5 µM; 300,000 tested, 0.75% active;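 active = mean activation of at least 80% with every replicate also reaching 80%; inconclusive = mean reaches 80% but some replicate falls short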;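 also: 0% = neutral control wells and 100% = parthenolide positive control wells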
HIV Env fusion = inhibitors of HIV-1 Env-driven cell-cell fusion, primary screen, HeLa-JRFL effector, CEM21 target cells, luciferase. inhibition, % at 12.3 µM. 360,000 tested, 1.1% active;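 active = mean replicate inhibition score of at least 50 and every replicate individually at or above 50; inconclusive = only one of the two criteria met; inactive = mean below 50 and not all replicates reaching 50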;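 also: 0% = plate neutral controls and 100% = maraviroc near 300 nM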
* hit, by the source's call; i = inactive; u = inconclusive; x = not tested or not shown; [ ] = dose if it differs, or a comment. This is a sample that favours compounds with a hit; in the whole collection about 3.4% have one here.

SMILES	Wnt act	miR-122 sensor	esBAF inh	MITF act	HIV Env fusion
N#CCC(=O)N/N=C\c1ccc(OC/C=C/c2ccccc2)cc1	27	x	11	122*	-24
Clc1ccc(SCc2cn3cccnc3n2)cc1	10	x	u	49	-26
Cc1ccc(NC(=O)C(NC2CCCc3ccccc32)c2ccccc2)c([N+](=O)[O-])c1 (stereo unspecified)	5	20	36	-14	86*
COc1ccc(S(=O)(=O)Nc2ccc3c(c2)C(=O)N([C@@H](C)CO)C[C@@H](C)[C@H](CN(C)C(=O)Nc2cccc4ccccc24)OCCCC[C@H](C)O3)cc1	x	2[16.7 µM]	-9	x	13[16.7 µM]
O=C(NCCc1ccccc1)c1cccc(NC(=O)C2CC2)c1	0	6	52*	61	-42
CCc1cc(CNC(=O)c2cc(COc3ccc(C)nc3)on2)on1	22	3	60*	35	3
C[C@H](CO)N1C[C@H](C)[C@H](CN(C)S(=O)(=O)c2ccc(F)cc2)Oc2ccc(NC(=O)Nc3ccccc3)cc2CC1=O	x	1[16.7 µM]	2	x	55*[16.7 µM]
CN(C)CC(=O)Nc1ccc2c(c1)[C@H]1C[C@@H](CC(=O)NCC3CC3)O[C@H](CO)[C@H]1O2	x	-2[16.7 µM]	5	x	20[16.7 µM]
Cc1ccc2c(c1)[C@H]1[C@H](CO2)[C@H](c2ccccc2)[C@]2(C)C(=O)N(Cc3ccc(F)cc3)CC(=O)N12	2	3	-6	15	62*
Cc1ccccc1Cn1nnc(-c2ccc(C(=O)O)cc2)n1	-1	x	x	-2	-6
Cc1cc(OCc2cc(C(=O)NC(C)c3c(C)nn(C)c3C)no2)cc(C)c1Cl (stereo unspecified)	1	0	83*	46	-28
Nc1ccccc1C(=O)/C=C/c1ccc2c(c1)OCO2	35*	x	73*	85*	i
CN(C)c1ccc(C(CNS(=O)(=O)c2ccc3ccccc3c2)c2c[nH]c3ccccc23)cc1 (stereo unspecified)	-1	x	x	0	0
CCOc1ccc2oc(C(=O)NC(C)(C)CC)c(C)c2c1	0	-20	39	60	-16
N/C(=N\OC(=O)c1ccc2c(c1)OCO2)c1ccncc1	55*	-2	31	55	-47
Cc1ccc(/C=C2\SC(=S)N(CCCC(=O)Nc3ccccc3C(=O)O)C2=O)cc1	16	5	-42	-17	68*
C[C@@H]1CN([C@@H](C)CO)C(=O)Cc2cc(NS(C)(=O)=O)ccc2O[C@H]1CN(C)C(=O)Nc1ccc(F)cc1	x	-3[16.7 µM]	-2	x	x
O=C(Nc1ccccc1)C1CC(=O)N(Cc2ccccc2)C1 (stereo unspecified)	-2	2	0	-9	8
O=C(C[C@H]1CC[C@H]2[C@@H](COC[C@@H](O)CN2C(=O)Nc2ccccc2)O1)NCCc1ccncc1	x	13[16.7 µM]	10	x	x
CCN1C(=O)[C@H]2[C@@H](c3ccc(C)cc3)N3C(=O)N(c4ccc(C(F)(F)F)cc4)C(=O)[C@@]3(CC(C)C)[C@H]2C1=O	-2	-3	2	-3	115*
COc1ccc(-c2noc(CSc3ccccc3)n2)cc1OC	-3	-5	52*	u	-73
O=C(N1CCOCC1)N1CCN(c2nc(-c3ccccc3)cs2)CC1	x	1	17	16	-26
NC(=O)c1c(NC(=O)c2ccccc2)sc2c1CCN(Cc1ccccc1)C2	8	-1	25	4	-42
COc1ccccc1NC(=O)N[C@H]1CC[C@@H](CCNS(=O)(=O)c2ccc(Cl)cc2)O[C@@H]1CO	x	x	16	x	10[16.7 µM]
CC(=O)[C@]12O[C@@]3(COC[C@H](c4ccccc4)N3C1=O)[C@H]1C(=O)N(c3ccccc3)C(=O)[C@H]12	x	x	x	x	-3[16.7 µM]
SMILES	Wnt act	miR-122 sensor	esBAF inh	MITF act	HIV Env fusion
O=C(Nc1ccccc1F)N[C@H]1CC[C@H](CCNC(=O)C2CCOCC2)O[C@H]1CO	x	x	-1	x	10[16.7 µM]
Cc1ccc(S(=O)(=O)Nc2ccc3c(c2)C(=O)N([C@H](C)CO)C[C@@H](C)[C@@H](CN(C)S(=O)(=O)c2c(C)noc2C)OCCCC[C@H](C)O3)cc1	x	5[16.7 µM]	3	x	-37[16.7 µM]
O=S(=O)(NCCCN1CCOCC1)c1ccc(Cl)s1	0	x	x	12	3
CCc1ccc(C(=O)CCC2CCCCC2=O)cc1 (stereo unspecified)	x	10	34	89*	x
COc1cccc(-c2cnc3c(c2)C(=O)N([C@@H](C)CO)C[C@H](C)[C@@H](CN(C)Cc2ccc(C(=O)O)cc2)O3)c1	x	13[16.7 µM]	-9	x	-1[16.7 µM]
Cc1ccsc1/C=C1\Oc2cc(O)ccc2C1=O	0	-2	51*	x	-28
C[C@@H]1CN([C@H](C)CO)C(=O)c2cc(NS(=O)(=O)c3ccc(Cl)cc3)ccc2O[C@H]1CN(C)S(C)(=O)=O	x	10[16.7 µM]	0	x	15[16.7 µM]
